± gives the standard deviation of the averaged measurements.
Test system: AmpC beta-lactamase (E. coli)
Test: AmpC inhibition relative to DMSO; higher = more inhibition
How it was run: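 In this aggregation counter-screen, E. coli AmpC β-lactamase (5 nM) was held in 50 mM sodium phosphate, pH 7.0, containing 1.0% DMSO with or without 0.01% Triton X-100, and compounds at 4, 11, 33 and 100 μM were incubated with the enzyme for 5 min at RT. Nitrocefin was then added and absorbance at 482 nm was followed for 5 min, with rates background-subtracted against enzyme-free wells. Values are the mean of four technical replicates. Percent inhibition is expressed relative to solvent-only wells.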

[1] = 4 µM, detergent: 0.01% Triton X-100
[2] = 11 µM, detergent: 0.01% Triton X-100
[3] = 33 µM, detergent: 0.01% Triton X-100
[4] = 100 µM, detergent: 0.01% Triton X-100
[5] = 100 µM, detergent: no detergent

Row | SMILES | AmpC inhibition [1] [%] | AmpC inhibition (4 µM, detergent: no detergent) [%] | AmpC inhibition [2] [%] | AmpC inhibition (11 µM, detergent: no detergent) [%] | AmpC inhibition [3] [%] | AmpC inhibition (33 µM, detergent: no detergent) [%] | AmpC inhibition [4] [%] | AmpC inhibition [5] [%]
1 | Cc1cc(-c2ccccc2)cc(C(=O)NNS(=O)(=O)c2ccccc2)c1F | 10.3 ± 2.6 | 7.83 ± 8 | 6.24 ± 2.3 | 9.5 ± 7 | 1.15 ± 3 | 15 ± 4.6 | 8.19 ± 9.7 | 53.4 ± 7.8
2 | COc1ccc(/C(Cl)=C(\C=O)c2ccc(OC)cc2)cc1 | 2.6 ± 2.4 | 17.8 ± 21 | 4.97 ± 1.2 | 3.2 ± 5.5 | 1.35 ± 3.3 | -9.16 ± 9.6 | -4.79 ± 8.1 | 1.57 ± 3.4
3 | CNC(=O)Nc1ccc2c(c1)[C@@]1(CC2)OC(=O)N(CC(=O)N(Cc2ccc(F)cc2)[C@@H](C)C(F)(F)F)C1=O | 9.1 ± 0.37 | 2.44 ± 8.2 | 6.71 ± 1 | 7.48 ± 3.8 | -0.0601 ± 2.8 | -5.13 ± 2 | -4.9 ± 5.7 | -1.81 ± 4.7
4 | ClC1=CC=C(C2=CSC(N/N=C3CCCC/3)=N2)C=C1 | 5.11 ± 3.4 | 11.8 ± 4.8 | 4.35 ± 2.1 | 6.62 ± 2.3 | 1.83 ± 7 | 14.2 ± 9 | 7.09 ± 4.1 | 1.99 ± 3.6
5 | CC(C)([C@](C1=O)(C2=O)C/C=C(C)\C)[C@@H](C[C@]31C[C@@H](C(C)(OC3=C2C(C4=CC(O)=C(C=C4)O)=O)C)C/C=C(C)\C)C/C=C(C)\C | 8.42 ± 5.3 | 13.3 ± 3.5 | 4.79 ± 3.2 | 90 ± 9.4 | 4.67 ± 6.9 | 93.15 ± 0.89 | 2.77 ± 1.7 | 92.3 ± 0.78
6 | O=C(O[C@@H]1Cc2c(O)cc(O)cc2O[C@@H]1c1cc(O)c(O)c(O)c1)c1cc(O)c(O)c(O)c1 | 9.27 ± 1.3 | 11.2 ± 18 | 4.89 ± 2 | 16 ± 3.1 | 4.57 ± 1.2 | 19.6 ± 14 | 1.23 ± 6.1 | 30.2 ± 1.1
7 | c1cc(SSc2ccns2)sn1 | 7.81 ± 8.7 | -0.684 ± 6.7 | 6.83 ± 7.1 | 5.01 ± 6.3 | 7.13 ± 7.9 | 3.34 ± 12 | 9.28 ± 4 | 11 ± 4.2
8 | O=C(NNS(=O)(=O)c1ccccc1)c1cc(-c2ccnnc2)ccc1F | 9.2 ± 1.8 | 2.19 ± 10 | 3.76 ± 1.8 | 16.9 ± 8 | 3.27 ± 1.3 | 5.35 ± 1.6 | 12.2 ± 5.5 | 11.9 ± 7.5
9 | CC1(C)CCC2=C(O1)c1ccccc1C(=O)C2=O | 10.1 ± 3.2 | 0.565 ± 6.8 | 2.63 ± 1.6 | -4.82 ± 5.1 | 6.33 ± 3.7 | -16.2 ± 7.7 | -0.871 ± 3.1 | 4.94 ± 2
10 | C=C(C)[C@@H](CC=C(C)C)C[C@@]12C[C@@H](CC=C(C)C)C(C)(C)[C@@](CC=C(C)C)(C(=O)/C(=C(\O)c3ccc(O)c(O)c3)C1=O)C2=O | 13.6 ± 17 | 0.481 ± 8.4 | -2 ± 19 | 17.9 ± 7.4 | 5.26 ± 8.2 | 63 ± 4.7 | -8.29 ± 6.4 | 97.95 ± 0.64
11 | COc1ccc(/C(Cl)=C(/C=O)c2ccc(OC)cc2)cc1 | -3.57 ± 3.7 | -5.33 ± 6.8 | 3.37 ± 5.7 | 3.21 ± 3.9 | 8.7 ± 7.1 | 0.384 ± 4.4 | 3.87 ± 1.3 | 12.1 ± 2.9
12 | COc1cc(/C=C/c2cc(/C=C/c3ccc(O)c(OC)c3)n(-c3ccc(C(=O)[O-])cc3)n2)ccc1O.[Na+] | 1.31 ± 3 | -4.8 ± 14 | 2.98 ± 1.9 | -29.6 ± 5.8 | 4.87 ± 2.2 | -38.3 ± 23 | 2.96 ± 6 | -2.93 ± 15
13 | CCCC1(c2ccccc2)NC(=O)N(CC(=O)N(C)Cc2c(F)cccc2Cl)C1=O (centres undefined) | 14.2 ± 2.9 | -1.7 ± 2 | 7.15 ± 9.5 | 11.6 ± 7.8 | 6.15 ± 7.3 | 5.75 ± 6.8 | 6.78 ± 1.8 | 3.79 ± 0.91

Source: the supplement of paper PMC10011410
